Common to all, as to assay: Primary qHTS to identify gynecologic anti-cancer compounds using libraries of approved drugs and bioactive compounds (AID 1345084); note: nearly all actives have a fitted effect of over 55% in size
Conditions in all cases: Gynecologic cancer cell panel viability, ATPlite luminescence, 48 h; series mostly up to 57.5 µM

The subject of one experiment is PA-1. A digest of the protocol:
(§1)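 Five-concentration response, 48 h; readout is ATP-driven luciferase luminescence.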

The test system of another experiment is Tov-21-G. A digest of the protocol: as §1
Another experiment relates to Tov112D. Put shortly: as §1

Molecules are shown by their SMILES. Records with an inconclusive call do not appear. Unmarked numbers belong to inactive results. Active and inactive are the calls of the source. Calls come from the whole dose curve; as a rule, active = well fitted cell-killing curve with a large enough effect; inconclusive = small, poorly fitted or top-dose-only effect, or effect the other way; inactive = flat fitted curve, though single readings scatter.
% is set by controls: 0 for no effect and ±100 for the full control effect.

As for `O=C(Nc1ccccc1)Nc1ccc(-c2ccc(C(=O)C3CCCC3C(=O)O)cc2)cc1` (stereo unspecified), the Potency entry in the experiment on PA-1, in the experiment on Tov-21-G and in the experiment on Tov112D was “inactive” each time.
`C[C@@H]1[C@H]2[C@H](O[C@@H]3O[C@H](CO)[C@@H](O)[C@H](O)[C@H]3O)OC=C(C(=O)O)[C@H]2C[C@@H]1OC(=O)/C=C/c1ccc(O)cc1`: the Potency entry with PA-1, in the experiment with Tov-21-G and with Tov112D was “inactive” in each case.
As to `C=CC(C)(CC/C=C(\C)C(=O)OC)OC1OC(COC(=O)CC(C)(O)CC(=O)O)C(O)C(O)C1O` (stereo unspecified), the Potency result in the experiment with PA-1, in the experiment on Tov-21-G and in the experiment with Tov112D was “inactive” throughout.
For `CC1=CC2=C(C)C(=O)C(C)(O)C(O)C2CO1` (stereo unspecified), the Potency entry in the experiment on PA-1, in the experiment with Tov-21-G and with Tov112D was “inactive” each time.
On to `CC(C)C1(O)C=C2C(=O)CC3C(C)(C(=O)O)CCCC3(C)C2CC1` (stereo unspecified), for which the Potency entry in the experiment on PA-1, with Tov-21-G and in the experiment with Tov112D was “inactive” each time.
For `CC1=CC[C@@]2(C)CC[C@@](O)(C(C)C)[C@@H]2[C@@H](O)C1`, the Potency result in the experiment on PA-1, in the experiment on Tov-21-G and in the experiment with Tov112D was “inactive” throughout.
Turning to `O=C1NC(=O)/C(=C/c2cccc(C(F)(F)F)c2)S1`, the Potency result in the experiment with PA-1, in the experiment on Tov-21-G and with Tov112D was “inactive” each time.
Consider `C=C1C2(C)CC3C4(C)C=CC(=O)OC(C)(C)C4CCC3(C)C1(C(=O)OC)C(=O)C(C)(O)C2=O` (stereo unspecified), for which the Potency result in the experiment with PA-1, with Tov-21-G and in the experiment on Tov112D was “inactive” in each case.
Consider `Cc1cc(O[C@@H]2O[C@H](COC(=O)CC(=O)O)[C@@H](O)[C@H](O)[C@H]2O)c(C(C)C)cc1O`, for which the Potency entry in the experiment with PA-1, in the experiment on Tov-21-G and in the experiment with Tov112D was “inactive” each time.
In the case of `COc1cc(/C=C/C(=O)O[C@@H]2O[C@H](CO)[C@@H](O)[C@H](O)[C@H]2O)ccc1O`, the Potency result with PA-1, with Tov-21-G and with Tov112D was “inactive” each time.
Consider `OC[C@H]1O[C@@H](Oc2cc(O)cc(-c3cc4ccc(O[C@@H]5O[C@H](CO)[C@@H](O)[C@H](O)[C@H]5O)cc4o3)c2)[C@H](O)[C@@H](O)[C@@H]1O`, for which the Potency result in the experiment with PA-1, in the experiment with Tov-21-G and in the experiment with Tov112D was “inactive” each time.
As to `COC(=O)C1=CO[C@@H](O[C@@H]2O[C@H](CO)[C@@H](O)[C@H](O)[C@H]2O)[C@@H]2[C@@H](C)[C@@H](O)C(O)[C@H]12` (stereo partly specified), the Potency result with PA-1, in the experiment on Tov-21-G and in the experiment on Tov112D was “inactive” each time.
Turning to `Cc1ncc(Cl)cc1NCc1ccc(C(=O)NC(CC2CCCC2)C(=O)NC2CC2)s1` (stereo unspecified), the Potency result in the experiment on PA-1, with Tov-21-G and in the experiment with Tov112D was “inactive” in each case.
Regarding `CC1C2=CC(=O)OC2(O)CC2C1C(OC(=O)c1ccccc1)C(OC(=O)c1ccccc1)C1(O)C2(C)CCC(O)C1(C)C(=O)O` (stereo unspecified), the Potency result in the experiment with PA-1, in the experiment on Tov-21-G and with Tov112D was “inactive” each time.
As to `O=C1C[C@@]2(C(=O)N1)C(=O)N(Cc1ccc(Br)cc1F)C(=O)c1cccn12`, the Potency entry in the experiment with PA-1, with Tov-21-G and in the experiment on Tov112D was “inactive” each time.
Take `CC1(C)CC[C@]2(C(=O)O)CC[C@]3(C)C(=CCC4[C@@]5(C)CC[C@H](O[C@H]6O[C@H](C(=O)O)[C@@H](O)[C@H](O[C@@H]7O[C@H](CO)[C@H](O)[C@H](O)[C@H]7O)[C@H]6O)C(C)(C)C5CC[C@]43C)[C@@H]2C1` (stereo partly specified): the activity change, negative = cytotoxicity is 2% [at 11.6 µM] with PA-1, 6.29% [at 11.6 µM] in the experiment with Tov-21-G and -0.0817% [at 11.6 µM] in the experiment on Tov112D.
In the case of `COc1cc(O)c2c(c1)C1(OC2=O)C(C)=CC(=O)C1O` (stereo unspecified), the Potency entry with PA-1, in the experiment on Tov-21-G and with Tov112D was “inactive” in each case.
`O=C(Cn1c2ccccc2c2nc3n(c(=O)c21)CCS3)N1CCCC1`: the Potency result in the experiment on PA-1, with Tov-21-G and with Tov112D was “inactive” in each case.
`CC(O)C1NC(=O)C2CCCN2C1=O` (stereo unspecified): the Potency result with PA-1, in the experiment with Tov-21-G and with Tov112D was “inactive” each time.
For `O=C(O)c1cccc(CN2C(=O)/C(=C(\c3ccccc3)c3ccc(Cl)cc3)c3ccccc32)c1`, the Potency entry with PA-1, in the experiment with Tov-21-G and in the experiment on Tov112D was “inactive” each time.
In the case of `COC(=O)c1[nH]c(=O)c2ccccc2c1-c1ccc[nH]1`, the Potency result in the experiment with PA-1 and in the experiment on Tov-21-G was “inactive” in each case.
As to `COc1cc(C[C@@]2(O)CO[C@@H](c3ccc(O[C@@H]4O[C@H](CO)[C@@H](O)[C@H](O)[C@H]4O)c(OC)c3)[C@H]2CO)ccc1O`, the Potency entry in the experiment with PA-1, in the experiment on Tov-21-G and with Tov112D was “inactive” in each case.
Regarding `CC(=O)O[C@@H]1C(O)C[C@@]2(C)C(CC[C@@H](C)C23Cc2c(O)cc4c(c2O3)CNC4=O)C1(C)C` (stereo partly specified), the Potency result in the experiment on PA-1, in the experiment on Tov-21-G and in the experiment on Tov112D was “inactive” throughout.
With `COc1ccc(C(=O)NCc2cc(C(C)C)no2)cc1OC1CCN(C)CC1`, the Potency entry in the experiment on PA-1, with Tov-21-G and in the experiment with Tov112D was “inactive” in each case.
As for `COc1cc(/C=C/C(=O)OCC2OC(OC3(CO)OC(CO)C(O)C3O)C(O)C(O)C2O)ccc1O` (stereo unspecified), the Potency result in the experiment with PA-1, with Tov-21-G and in the experiment on Tov112D was “inactive” each time.
For `CC1CCC2(NC1)OC1C(O)C3C4CCC5CC(O[C@@H]6O[C@H](CO)[C@@H](O)[C@H](O)[C@H]6O[C@@H]6O[C@@H](C)[C@H](O)[C@@H](O)[C@H]6O)CCC5(C)C4CCC3(C)C1C2C` (stereo partly specified), the Potency entry with PA-1, with Tov-21-G and with Tov112D was “inactive” in each case.
Turning to `CC(=O)NC(Cc1c[nH]c2ccccc(=O)c12)C(=O)O` (stereo unspecified), the Potency entry in the experiment on PA-1, in the experiment on Tov-21-G and in the experiment with Tov112D was “inactive” each time.
On to `C=C1C(O)C(OC(=O)c2ccccc2)C2C(C)(C(=O)O)CCCC2(C)C1CC/C(C)=C\CO` (stereo unspecified), for which the Potency entry in the experiment with PA-1, in the experiment on Tov-21-G and with Tov112D was “inactive” in each case.
As for `C/C=C(/C)C(=O)OC1C2OC2C2(CO2)C2C3OC(=O)C(C)C3CCC12C` (stereo unspecified), the Potency result in the experiment with PA-1, in the experiment on Tov-21-G and in the experiment with Tov112D was “inactive” in each case.
